From the supplement of paper PMC10338343
± gives the standard deviation. Over roughly 8,200 sequences, “pre-steady-state target cleavage rate” has its median near 0.024; the highest 2% begin near 1.3. The list comes from a sample in which the highest values are over-represented; it also holds similar and randomly drawn sequences.

Tested on: MIWI (PIWIL1) piRISC loaded with L1MC piRNA (30 nt)
Experiment: pre-steady-state target cleavage rate (min^-1); MIWI and MILI are mouse PIWI proteins and EfPiwi is from a freshwater sponge; tags in brackets are library labels; higher = faster piRNA-guided slicing of the target
Details: guide: L1MC piRNA 5'p-UAACUAAAUACUAUGCAAGCUGUAGGUCCU
Procedure: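 Cleave-'n-Seq: a library of target RNAs (target site embedded in constant flanks, ACAGCATTCCGCGTTAGTGATATCCG... 5' flank; DNA-blocked outside the site) at 0.1 nM was incubated with 1 nM active mouse MILI or MIWI piRISC (synthetic 5'-monophosphorylated piRNA guide) with or without 500 nM mouse GTSF1 at 33 °C for 1 min to 16 h. Uncleaved targets were sequenced and normalised to non-target controls, and the pooled three trials were fitted to a burst-and-steady-state model to give the pre-steady-state cleavage rate (min^-1; k3 is constrained to at most 1e-4). Sequence is the target site only; target names encode pairing extent (gX:gY) and contiguous / 1-mismatch / 2-mismatch / bulge geometry. Fits with R² ≤ 0 are excluded.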

[1] = auxiliary factor: 500 nM mouse GTSF1
[2] = auxiliary factor: none (no GTSF1)

| Sequence | pre-steady-state target cleavage rate [1] | pre-steady-state target cleavage rate [2] |
| --- | --- | --- |
| UCCUGGAACAGCUUCAUAGUAUUUAGUUA | 0.95 ± 0.051 | 0.00772 ± 0.0027 |
| UCGUGCUACAGCUUGCAUAGUAUUUAGUAA | 0.926 ± 0.053 | 0.0286 ± 0.0054 |
| AGGACCAACAGCUUGCAUAGUAUAUAGUUA | 0.775 ± 0.054 | 0.0604 ± 0.013 |
| UGCACCUACAGCUUGCUUAGUAUUUAGUUA | 1.25 ± 0.092 | 0.031 ± 0.0064 |
| UCGACCUACAGCUUGGUUAGUAUUUACAAA | 0.0826 ± 0.02 | – |
| UCCUGGUACAGCUAGGAUAGUAUUUAGUUA | 0.611 ± 0.084 | 0.00486 ± 0.002 |
| UCCUCGAUCAGCUUGCAUAGUAUUUAGAAA | 0.422 ± 0.044 | 0.00569 ± 0.0022 |
| UCCACCUACAGCUUGCGAUAGUAUUUAGUUA | 0.0565 ± 0.018 | – |
| UCCUCCUACCAGCUUGCAUAGUAUUUAGUUA | 1.15 ± 0.055 | 0.0479 ± 0.011 |
| UCCUGGAUCAGCUAGCAUAGUAUUUAGAUA | 0.226 ± 0.026 | 0.00546 ± 0.0022 |
| AGGAGCUUCAGCUUGCAUAGUAUUUAGUUA | 1.48 ± 0.047 | 0.0864 ± 0.015 |
| UCCUGGAUCAGCUUGCAUACUAUUUUCAAA | 0.00597 ± 0.0043 | – |
| AGGUCCUUCAGCUUGCAUAGUAUUUAGUUA | 1.42 ± 0.05 | 0.0947 ± 0.018 |
| UCCUGGUACACGUUGCAUAGUAUUUUCAAA | 0.0245 ± 0.013 | – |
| UCCUCCUACAGCUUCGAUAGUAUUUAGAAA | 0.0755 ± 0.019 | – |
| UCGACCUGCAGCUUGCAUAGUAUUUAGUUA | 1.41 ± 0.072 | 0.0674 ± 0.013 |
| UCGACCUACAGGUUGCAUAGUAUUUAGUUA | 1.14 ± 0.053 | 0.0468 ± 0.0088 |
| UGGACCAACAGCUUGGAUAGUAUUUAGUUA | 1.49 ± 0.054 | 0.0691 ± 0.011 |
| UCCACCUAGAGCUUGCAUAGUUUUUAGUUA | 0.22 ± 0.03 | 0.0119 ± 0.0015 |
| AGGACCUACAGCUCGCAUAGUAUUUAGUUA | 1.35 ± 0.068 | 0.0694 ± 0.013 |
| UCCUGGAUGUGCUUUGCAUAGUAUUUAGUUA | 0.251 ± 0.022 | 0.0142 ± 0.0043 |

| Sequence | pre-steady-state target cleavage rate [1] | pre-steady-state target cleavage rate [2] |
| --- | --- | --- |
| UCCACUUACAGCUUGCAUAGUAUUUAGUUA | 1.17 ± 0.034 | 0.0668 ± 0.0094 |
| UCCUGGAUGUGCUAGCAUAGAAUUUAGUUA | 0.00695 ± 0.0028 | – |
| UCCUGGUACAGCAUGCAUAGUAAUUAGUUA | 0.457 ± 0.054 | 0.0118 ± 0.0031 |
| UCCACCUUCAGCUUGGAUAGUAUUUAGUUA | 1.15 ± 0.033 | 0.0456 ± 0.0083 |
| UCCUGGAUGUCGAACGUAAGUAUUUAGUAUA | < 0.0001 | – |
| UCCUGGUACAGCUUGCAAAGUAUUUAGUUA | 0.711 ± 0.046 | 0.0405 ± 0.0074 |
| UCCACCUACAGGUUGCAUAGUAUUUAGUAA | 0.866 ± 0.1 | 0.0134 ± 0.0028 |
| UCGACCUACUGCUUGCAUACUAUUUAGUUA | 0.345 ± 0.014 | 0.0294 ± 0.0065 |
| UCCUCCAUACAGCUUGCAUAGUAUUUAGUUA | 0.364 ± 0.019 | 0.0335 ± 0.0051 |
| UCCUCCUACAGCUUGGUUAGUAUUUAGUAA | 0.523 ± 0.043 | 0.00502 ± 0.0015 |
| AGGACCUACAGCUUGCAUAGUUAAAUCAAA [g10:g30:cont:t1A] | 0.159 ± 0.046 | – |
| UGGACCUCACAGCUUGCAUAGUAUUUAGUUA | 1.46 ± 0.084 | 0.0711 ± 0.014 |
| UCCUGGAUGAGCUUGCAUAGUAUUCUAGUUA | 0.28 ± 0.036 | 0.0103 ± 0.0031 |
| UCCUCCUUCAGCAUGCAUAGUAUUUAGUUA | 1.01 ± 0.043 | 0.0155 ± 0.0034 |
| UCCUGGAACAGCUUGGUAAGUAUUUAGUUA | 0.00797 ± 0.0031 | – |
| AGGACCUACAGGUUCCAUAGUAUUUAGUUA | 0.659 ± 0.17 | – |
| UCCUGGAUGUCGUAGCAUAGUAUUUAGUUA | 0.0153 ± 0.005 | – |
| UCCUGCUACAGCUUGCAUAGUAUAUACUUA | 0.111 ± 0.017 | 0.00755 ± 0.0036 |
| AGGACCUACCAGCUUGCAUAGUAUUUAGUUA | 1.17 ± 0.069 | 0.0704 ± 0.014 |
| AGGACCUACAGCUUGGAUAGUAUAUAGUUA | 0.736 ± 0.053 | 0.0336 ± 0.0076 |
| UCCACCUACAGCUUGCAAUCUAUUUAGUUA | 0.194 ± 0.018 | – |

| Sequence | pre-steady-state target cleavage rate [1] | pre-steady-state target cleavage rate [2] |
| --- | --- | --- |
| UCCACCUACUGCUUGCAUACUAUUUAGUUA | 0.297 ± 0.026 | 0.0231 ± 0.0039 |
| AGGACCUUCAGCUUGCAAAGUAUUUAGUUA | 1.3 ± 0.051 | 0.0464 ± 0.0089 |
| UCCUGGAUCAGCAUUGCAUAGUAUUUAGUUA | 0.875 ± 0.036 | 0.0165 ± 0.0047 |
| UCCUGGAACAGCUUGCAUGUAUUUAGUUA | 0.103 ± 0.015 | 0.00591 ± 0.0032 |
| UCCUGGAUGUCGAUGCAUAGUAUUUUGUUA | 0.00674 ± 0.0031 | – |
| UGGACGAUCAGCUUGCAUAGUAUUUAGUAA | 0.953 ± 0.064 | 0.0656 ± 0.013 |
| UCCACCUACAGCAUGGAUAGUAUUUAGUUA | 1.34 ± 0.062 | 0.0231 ± 0.0039 |
| UGGACCUACAACUUGCAUAGUAUUUAGUUA | 1.5 ± 0.062 | 0.08 ± 0.013 |
| AGGUCCUACAGCUUGCAUAGUAUUUAGAAA | 0.285 ± 0.045 | 0.0132 ± 0.0048 |
| UGGAGCUACAGCUUGCUUAGUAUUUAGUUA | 1.33 ± 0.062 | 0.0391 ± 0.0074 |
| UCCUGGAACAGCUUGCAUAGUAUUUAAGUUA | 0.549 ± 0.034 | 0.0597 ± 0.014 |
| UCGUCCUACAGCUUGCAUAGUAUUUAGAAA | 0.469 ± 0.042 | 0.00751 ± 0.0029 |
| AGCACCAACAGCUUGCAUAGUAUUUAGUUA | 1.03 ± 0.058 | 0.0664 ± 0.011 |
| UGGACGCUACAGCUUGCAUAGUAUUUAGUUA | 1.15 ± 0.076 | 0.0759 ± 0.013 |
| AGGACGUAGAGCUUGCAUAGUAUUUAGUUA | 1.17 ± 0.072 | 0.047 ± 0.0083 |
| UCGACCUAGCAGCUUGCAUAGUAUUUAGUUA | 1.34 ± 0.058 | 0.0726 ± 0.016 |
| UGGAGGUACAGCUUGCAUAGUAUUUAGUAA | 0.794 ± 0.065 | 0.0463 ± 0.0071 |
| UCCUCGUUCAGCUUGCAUAGUAUUUAGUUA | 1.4 ± 0.041 | 0.0653 ± 0.014 |
| UCCUCCUACAGGUUGCAAAGUAUUUAGUUA | 1.29 ± 0.06 | 0.0159 ± 0.0033 |
| UCCUGGAACUCGUUGCAUAGUAUUUAGUAA | 0.071 ± 0.011 | 0.00318 ± 0.0021 |
